The panel holds about 83,000 compounds, 20% with a hit somewhere; the sample as a whole holds those more often.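 For each line, cells grew in 96-well plates with the test compound present at a single concentration for 48 hours.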 A number with no mark means an inactive call. Calls of active or inactive are those of the source. Rule for the calls: active = growth percent below 10; inactive = the rest.
Tests used:
Test in all cases: NCI-60 one-dose screen, 48 h (100 = growth as untreated, 0 = no growth, -100 = all killed)
Settings in all cases: 10 µM unless noted
SK-MEL-2 melanoma = system: SK-MEL-2 melanoma
EKVX NSCLC = system: EKVX NSCLC
SN12C renal = system: SN12C renal
UO-31 renal = system: UO-31 renal
TK-10 renal = system: TK-10 renal
ACHN renal = system: ACHN renal
CAKI-1 renal = system: CAKI-1 renal
A498 renal = system: A498 renal
CCRF-CEM leukemia = system: CCRF-CEM leukemia
MOLT-4 leukemia = system: MOLT-4 leukemia
SR leukemia = system: SR leukemia
RPMI-8226 leukemia = system: RPMI-8226 leukemia
OVCAR-8 ovarian = system: OVCAR-8 ovarian
OVCAR-5 ovarian = system: OVCAR-5 ovarian
OVCAR-4 ovarian = system: OVCAR-4 ovarian
SK-OV-3 ovarian = system: SK-OV-3 ovarian
IGROV1 ovarian = system: IGROV1 ovarian
OVCAR-3 ovarian = system: OVCAR-3 ovarian
HS 578T breast = system: HS 578T breast
NCI/ADR-RES ovarian = system: NCI/ADR-RES ovarian

Structure (SMILES)	growth (SK-MEL-2 melanoma)	growth (EKVX NSCLC)	growth (SN12C renal)	growth (UO-31 renal)	growth (TK-10 renal)	growth (ACHN renal)	growth (CAKI-1 renal)	growth (A498 renal)	growth (CCRF-CEM leukemia)	growth (MOLT-4 leukemia)	growth (SR leukemia)	growth (RPMI-8226 leukemia)	growth (OVCAR-8 ovarian)	growth (OVCAR-5 ovarian)	growth (OVCAR-4 ovarian)	growth (SK-OV-3 ovarian)	growth (IGROV1 ovarian)	growth (OVCAR-3 ovarian)	growth (HS 578T breast)	growth (NCI/ADR-RES ovarian)
COc1ccc2[nH]cc(-c3nnc(N)nc3-c3c[nH]c4ncc(Br)cc34)c2c1	104%	82.6%	77.1%	65.9%	101%	59%	70%	87.7%	88.9%	70.8%	67.8%	76.8%	82.5%	97.9%	96.6%	76.2%	48.3%	104%	70.1%	97.9%
COc1ccc(/C=C/c2nc3ccccc3n3c(-c4ccc(Cl)cc4)nnc23)cc1	99.8%	88.7%	91.7%	66.4%	106%	93.5%	72.2%	85.3%	78.1%	72.6%	60.1%	81.4%	92.7%	102%	81%	98.4%	66.8%	99%	96.2%	94.4%
COc1ccc(-c2nc3cc(C)ccc3n2CC(=O)N=Nc2c(O)[nH]c3ccccc23)cc1	58%	46%	-91.7% (active)	53.7%	73.6%	-12.5% (active)	53.3%	102%	79.1%	13.2%	0.97% (active)	59.3%	-58.1% (active)	13.8%	-25.3% (active)	47.8%	59.3%	-33.8% (active)	4.27% (active)	-47.1% (active)
Cc1cc2c(cc1Cl)C(=O)/C(=C/c1ccccc1)O2	41%	-7.97% (active)	-68.8% (active)	-80.4% (active)	56%	-83.1% (active)	-81.1% (active)	115%	4.91% (active)	0.549% (active)	10.1%	26%	-24.7% (active)	75%	9.29% (active)	71.4%	-48.2% (active)	26.8%	21%	-19.8% (active)
Cn1cc(-c2nc(N)nnc2-c2c[nH]c3ccc(Br)cc23)c2cc(Br)cnc21	13.1%	30.4%	11.3%	10.4%	47.4%	6.39% (active)	-8.15% (active)	-14.3% (active)	0.493% (active)	-2.69% (active)	-17.2% (active)	-12% (active)	1.57% (active)	21.8%	32.8%	9.61% (active)	14.2%	0.628% (active)	30.2%	12.5%
O=C(COc1ccc2c(c1)CCCC(=O)N2)NCc1ccccc1	87.1%	95.2%	108%	84.7%	110%	103%	92.7%	94.6%	78%	80.6%	27.6%	94.9%	99.5%	101%	92%	89.5%	111%	85.4%	94.2%	80.2%
C#CCOc1ccc(/C=N/Nc2nc(-c3cc4cc(Br)ccc4oc3=O)cs2)cc1OC	105%	78.9%	72.8%	89.7%	102%	71%	67.9%	50.1%	100%	92.8%	80.2%	68.2%	65.7%	73.9%	47.8%	25.7%	83.1%	87.3%	86.8%	63.8%
S=C(Nc1ccc(OCc2nc3ccccc3[nH]2)cc1)NC1CCCCC1	123%	104%	87.8%	96.8%	130%	101%	100%	150%	95%	98.3%	105%	101%	95.1%	117%	102%	108%	107%	123%	102%	106%
O=C(c1ccccc1)c1ccc2nc(-c3ccc(F)cc3)[nH]c2c1	62.4%	80.9%	30.5%	91.1%	104%	57.1%	40.9%	90.7%	15.7%	27.6%	27.9%	43.1%	83.3%	41.5%	49.5%	74%	45.9%	32.6%	65.1%	58.3%
O=C1CCCc2cc(OCC(=O)N3CCCCC3)ccc2N1	111%	104%	114%	92.9%	104%	107%	96.7%	114%	98.4%	102%	104%	101%	104%	123%	103%	111%	121%	110%	105%	109%
CCCS(=O)(=O)N1CCCC(C(=O)Nc2nc3ccc(NC(=O)c4ccc(F)c(OC)c4F)cc3s2)C1 (stereo not given)	49.7%	39.7%	65.5%	38.8%	75.3%	46.7%	43.2%	84.3%	14.9%	0.124% (active)	16.2%	12.4%	26.6%	86%	32.3%	61.1%	63.3%	48.9%	29.4%	19.9%
COc1ccc(CCC2c3c(cc4c(c3OC)OCO4)CCN2C)cc1 (stereo not given)	-62.7% (active)	-17.3% (active)	-18.6% (active)	-21.9% (active)	-14.7% (active)	-16.5% (active)	0.732% (active)	13.2%	4.55% (active)	-4.81% (active)	-18.2% (active)	-28.5% (active)	-41.7% (active)	-16.5% (active)	9.34% (active)	-37.6% (active)	-52.4% (active)	-21.2% (active)	11%	-54.5% (active)
COc1cc2oc(-c3cccc(C(=O)Nc4ccc(Cl)cc4)c3)cc(=O)c2c(OCCNC(=O)[C@H](CCC(=O)OC(C)(C)C)NC(=O)OC(C)(C)C)c1OC	106%	90.7%	91.9%	74.4%	109%	93.7%	69.4%	113%	95.3%	71.6%	72.9%	78.1%	100%	107%	93%	102%	89.9%	110%	92.6%	91.5%
COc1cc2oc(-c3cccc(C(=O)Nc4ccc(Cl)cc4)c3)cc(=O)c2c(OCC(=O)N[C@@H](Cc2ccccc2)C(=O)O)c1OC	116%	107%	105%	90.8%	134%	97.2%	91.2%	102%	98.9%	110%	104%	101%	106%	101%	104%	138%	98%	117%	108%	104%
CCN1C(=O)/C(=N\N=C(/C)c2ccc3c(c2)Nc2ccccc2S3)c2cc(Cl)ccc21	70.8%	40.1%	58.9%	56.6%	72.1%	24.6%	48.1%	60.1%	50.8%	37.4%	60.8%	48%	68.1%	83.7%	41.6%	108%	69.9%	55.6%	80%	68.8%

Reference: PubChem BioAssay (NCI)
